Source: PubChem BioAssay (NCI)
The panel holds about 83,000 compounds, 20% with a hit somewhere; the sample as a whole holds those more often.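 Compound tested at a single concentration for 48 hours in 96-well plates; a percent growth value below 10 was scored as active.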 Unmarked numbers belong to inactive results. Calls of active or inactive are those of the source.

tested on: DU-145 prostate; test: NCI-60 one-dose screen, 48 h (100 = growth as untreated, 0 = no growth, -100 = all killed); conditions: 10 µM unless noted

Point of comparison: CCn1c(SC)nnc1-c1cc2c([nH]c3ccccc32)c(-c2cccc(O)c2)n1, growth 28.1%. Against it:
- COc1cc2nc(C(=O)N3CCCCC3)cc(Nc3ccccc3)c2cc1OC — higher, 92.8%
- CCCOC(=O)c1ccc([N+](=O)[O-])o1 — higher, 118%
- COc1ccccc1S(=O)(=O)Nc1ccc2c3c(cc(-c4ccoc4)nc13)C(=O)N2C — higher, 86.5%
- OCc1cnccc1NC12CC3CC(CC(C3)C1)C2 — higher, 104%
- Cc1ccc2oc(=O)cc(C3C(C#N)=C(N)Oc4c3ccc3ccccc43)c2c1 (stereo not drawn) — higher, 96.3%
- CCCCNC(=O)Oc1ccc(/C(=C(/CC)Cc2ccccc2)c2ccc(OCCCN(C)C)cc2)cc1 — higher, 89.2%
- C=C1C(=O)O[C@H]2[C@H]1CC/C(COC(=O)c1ccc(C#N)cc1)=C\CC[C@@]1(C)O[C@@H]21 — lower, 18.4%
- O=C(Nc1ccc(F)cc1)Nc1ccc(Br)c(C(F)(F)F)c1 — lower, 22.3%
- COc1ccccc1S(=O)(=O)Nc1ccc2c3c(cc(-c4cnn(C5CC5)c4)nc13)C(=O)N2C — higher, 85.1%
- Nc1nc(Nc2ccc(OCc3cccc(F)c3)cc2)c2c(n1)[nH]c1ccc(O)cc12 — lower, 10.4%
- CCn1c(SCC(=O)c2ccc(Br)cc2)nnc1-c1cc2c([nH]c3ccccc32)c(-c2cccc(O)c2)n1 — higher, 85.3%
- O=C(Cn1c2ccccc2c2ccncc21)N/N=C/c1c[nH]c2ccccc12 — higher, 53.5%
- CC(=O)c1cc2c(N)c(C(=O)Nc3cccc(Cl)c3)sc2nc1C — higher, 87.3%
- S=c1[nH]nc(Cn2c3ccccc3c3ccncc32)o1 — higher, 108%
- COc1ccccc1S(=O)(=O)Nc1ccc2c3c(cc(-c4cnn(C)c4)nc13)C(=O)N2C — higher, 64.2%
- CCNC(=O)Oc1ccc(/C(=C(/CC)Cc2ccccc2)c2ccc(OCCN3CCOCC3)cc2)cc1 — higher, 73.9%
- COc1ccc(-c2cc3ccc(N(C)C)cc3nc2N)c(F)c1 — higher, 56.1%
- CC(=O)O[C@@H]1[C@@H](OC(C)=O)[C@H](OC(C)=O)CO[C@H]1Nc1cccc2ccccc12 — higher, 100%
- COc1ccc(C2CC(c3cc(Cl)c(C)cc3OC)=NN2c2ccc(S(N)(=O)=O)cc2)cc1OC (stereo not drawn) — higher, 106%
- O=C(CNc1cccnc1)Nc1ccc(C(=O)/C=C/c2ccc(Cl)cc2)cc1 — higher, 103%
- C/C(=N/NC(=O)Cn1c2ccccc2c2ccncc21)c1cccs1 — higher, 108%
- COc1ccc(/C=N/C2=NNC(C)(c3ccccc3O)N2C(Cc2c[nH]c3ccccc23)C(=O)O)cc1 (stereo not drawn) — higher, 58.9%
- O=C(Nc1ccc(Cl)c(Cl)c1)Nc1ccc(Cl)c([N+](=O)[O-])c1 — lower, 18%
- COc1ccc(C(=O)Cn2cnc3c(Nc4cc(C(=O)Nc5ccc(N6CCN(CCO)CC6)cc5)ccc4C)ncnc32)cc1 — higher, 105%
- O=[N+]([O-])c1ccc(NS(=O)(=O)c2ccccc2)c2ccccc12 — higher, 62.4%
- FC(F)(F)c1cn(CCN2CCOCC2)c2ncnc(Cl)c12 — higher, 57.8%
- CN1C(=O)C2(SCC(C(=O)NCC(=O)OC(C)(C)C)N2C(=O)C2CCCCC2)c2ccccc21 (stereo not drawn) — higher, 105%
- C=C1C(=O)O[C@H]2[C@H]1CC/C(COC(=O)c1ccc(Cl)nc1)=C\CC[C@@]1(C)O[C@@H]21 — lower, 12.4%
- CCOc1cccc(Nc2nc(N)nc3[nH]c4ccc(O)cc4c23)c1 — higher, 49%
- Cc1ccc2c(C3C(C#N)=C(N)Oc4cc5ccccc5cc43)cc(=O)oc2c1 (stereo not drawn) — lower, 16%
- CC(C(=O)O)N1C(N)=NNC1c1ccccc1O (stereo not drawn) — higher, 102%
- Cc1cc(N2CCOCC2)nc(N(CCNc2ccnc3cc(Cl)ccc23)Cc2ccco2)n1 — higher, 53.4%

CC(=O)c1cc2c(c(O)c1C)C(=O)C(=O)c1c(O)cccc1-2 was tested, and the growth was -94.8% (active).
For COc1ccc(-c2coc3c(CO)c(O)ccc3c2=O)cc1, the growth was 9.29% (active).
For CCOc1ccccc1C(=O)N1CCN(c2cc(Cl)cc(Cl)c2)CC1, the growth was 8.76% (active).
For C=C1C(=O)O[C@H]2[C@H]1CC/C(COC(=O)c1ccc(Br)cc1)=C\CC[C@@]1(C)O[C@@H]21, the growth was -33.7% (active).
In the case of C=C1C(=O)O[C@H]2[C@H]1CC/C(COC(=O)c1cc(OC)c(OC)c(OC)c1)=C\CC[C@@]1(C)O[C@@H]21, the growth is reported as -23.8% (active).
C=C1C(=O)O[C@H]2[C@H]1CC/C(COC(=O)c1cccc3ccccc13)=C\CC[C@@]1(C)O[C@@H]21 was tested, and the growth was -95.1% (active).

tested on: MALME-3M melanoma; test: as above; conditions: 10 µM unless noted

Point of comparison: CCNC(=O)Oc1ccc(/C(=C(/CC)Cc2ccccc2)c2ccc(OCCN3CCOCC3)cc2)cc1, growth 81.1%. Against it:
- COc1cc2nc(C(=O)N3CCCCC3)cc(Nc3ccccc3)c2cc1OC — higher, 116%
- CCCOC(=O)c1ccc([N+](=O)[O-])o1 — higher, 116%
- COc1ccccc1S(=O)(=O)Nc1ccc2c3c(cc(-c4ccoc4)nc13)C(=O)N2C — lower, 71.3%
- OCc1cnccc1NC12CC3CC(CC(C3)C1)C2 — higher, 99.4%
- Cc1ccc2oc(=O)cc(C3C(C#N)=C(N)Oc4c3ccc3ccccc43)c2c1 (stereo not drawn) — higher, 95.5%
- COc1ccc(-c2coc3c(CO)c(O)ccc3c2=O)cc1 — lower, 21.3%
- CCOc1ccccc1C(=O)N1CCN(c2cc(Cl)cc(Cl)c2)CC1 — lower, 45.3%
- CCCCNC(=O)Oc1ccc(/C(=C(/CC)Cc2ccccc2)c2ccc(OCCCN(C)C)cc2)cc1 — higher, 93.4%
- CCn1c(SC)nnc1-c1cc2c([nH]c3ccccc32)c(-c2cccc(O)c2)n1 — lower, 33.1%
- COc1ccccc1S(=O)(=O)Nc1ccc2c3c(cc(-c4cnn(C5CC5)c4)nc13)C(=O)N2C — lower, 63.9%
- CCn1c(SCC(=O)c2ccc(Br)cc2)nnc1-c1cc2c([nH]c3ccccc32)c(-c2cccc(O)c2)n1 — lower, 64.6%
- O=C(Cn1c2ccccc2c2ccncc21)N/N=C/c1c[nH]c2ccccc12 — lower, 43.7%
- CC(=O)c1cc2c(N)c(C(=O)Nc3cccc(Cl)c3)sc2nc1C — higher, 102%
- S=c1[nH]nc(Cn2c3ccccc3c3ccncc32)o1 — higher, 100%
- COc1ccccc1S(=O)(=O)Nc1ccc2c3c(cc(-c4cnn(C)c4)nc13)C(=O)N2C — lower, 51.2%
- COc1ccc(-c2cc3ccc(N(C)C)cc3nc2N)c(F)c1 — lower, 25.3%
- CC(=O)O[C@@H]1[C@@H](OC(C)=O)[C@H](OC(C)=O)CO[C@H]1Nc1cccc2ccccc12 — higher, 86.9%
- COc1ccc(C2CC(c3cc(Cl)c(C)cc3OC)=NN2c2ccc(S(N)(=O)=O)cc2)cc1OC (stereo not drawn) — higher, 101%
- O=C(CNc1cccnc1)Nc1ccc(C(=O)/C=C/c2ccc(Cl)cc2)cc1 — higher, 89.3%
- C/C(=N/NC(=O)Cn1c2ccccc2c2ccncc21)c1cccs1 — higher, 100%
- COc1ccc(/C=N/C2=NNC(C)(c3ccccc3O)N2C(Cc2c[nH]c3ccccc23)C(=O)O)cc1 (stereo not drawn) — lower, 12.9%
- COc1ccc(C(=O)Cn2cnc3c(Nc4cc(C(=O)Nc5ccc(N6CCN(CCO)CC6)cc5)ccc4C)ncnc32)cc1 — higher, 116%
- O=[N+]([O-])c1ccc(NS(=O)(=O)c2ccccc2)c2ccccc12 — lower, 18.8%
- FC(F)(F)c1cn(CCN2CCOCC2)c2ncnc(Cl)c12 — higher, 111%
- CN1C(=O)C2(SCC(C(=O)NCC(=O)OC(C)(C)C)N2C(=O)C2CCCCC2)c2ccccc21 (stereo not drawn) — higher, 101%
- CCOc1cccc(Nc2nc(N)nc3[nH]c4ccc(O)cc4c23)c1 — higher, 96.9%
- Cc1ccc2c(C3C(C#N)=C(N)Oc4cc5ccccc5cc43)cc(=O)oc2c1 (stereo not drawn) — lower, 66.4%
- CC(C(=O)O)N1C(N)=NNC1c1ccccc1O (stereo not drawn) — higher, 85.6%
- Cc1cc(N2CCOCC2)nc(N(CCNc2ccnc3cc(Cl)ccc23)Cc2ccco2)n1 — lower, 62.8%

With CC(=O)c1cc2c(c(O)c1C)C(=O)C(=O)c1c(O)cccc1-2 the growth was -83.1% (active).
For C=C1C(=O)O[C@H]2[C@H]1CC/C(COC(=O)c1ccc(C#N)cc1)=C\CC[C@@]1(C)O[C@@H]21, the growth was -22.4% (active).
For O=C(Nc1ccc(F)cc1)Nc1ccc(Br)c(C(F)(F)F)c1, the growth was -6.11% (active).
With Nc1nc(Nc2ccc(OCc3cccc(F)c3)cc2)c2c(n1)[nH]c1ccc(O)cc12 the growth was -69.5% (active).
For C=C1C(=O)O[C@H]2[C@H]1CC/C(COC(=O)c1ccc(Br)cc1)=C\CC[C@@]1(C)O[C@@H]21, the growth was -54.1% (active).
With C=C1C(=O)O[C@H]2[C@H]1CC/C(COC(=O)c1cc(OC)c(OC)c(OC)c1)=C\CC[C@@]1(C)O[C@@H]21 the growth was -57.7% (active).
In the case of O=C(Nc1ccc(Cl)c(Cl)c1)Nc1ccc(Cl)c([N+](=O)[O-])c1, the growth is reported as -12.3% (active).
For C=C1C(=O)O[C@H]2[C@H]1CC/C(COC(=O)c1cccc3ccccc13)=C\CC[C@@]1(C)O[C@@H]21, the growth was -74.5% (active).
For C=C1C(=O)O[C@H]2[C@H]1CC/C(COC(=O)c1ccc(Cl)nc1)=C\CC[C@@]1(C)O[C@@H]21, the growth was -51% (active).
